Screening data as filed in PubChem.
Sampled rows, rich in hits. Any-hit rate of the full collection: about 0.3%.
NPYLR7 agonist – activates Aedes aegypti NPYLR7 receptor; HEK293T NPYLR7/Galpha15, GCaMP6s calcium fluorescence; activation, % at 10 µM; hit rate 0.15% among 270,000; AID 1259423; in the data active means activation above about 40%
mcGAS inh – inhibitors of mouse cGAS | recombinant cGAS, Kinase-Glo ATP depletion luminescence | inhibition, % at 12.5 µM | hit rate 0.15% among 160,000 | Q8C6L5
hcGAS lum – blocks human cGAS activity; inhibition, % at 12.5 µM; recombinant h-cGAS, ATP depletion, Kinase-Glo luminescence; hit rate 0.081% among 290,000; AID 1259398; Q8N884
Target sequence (Q8N884 whole entry, looked up): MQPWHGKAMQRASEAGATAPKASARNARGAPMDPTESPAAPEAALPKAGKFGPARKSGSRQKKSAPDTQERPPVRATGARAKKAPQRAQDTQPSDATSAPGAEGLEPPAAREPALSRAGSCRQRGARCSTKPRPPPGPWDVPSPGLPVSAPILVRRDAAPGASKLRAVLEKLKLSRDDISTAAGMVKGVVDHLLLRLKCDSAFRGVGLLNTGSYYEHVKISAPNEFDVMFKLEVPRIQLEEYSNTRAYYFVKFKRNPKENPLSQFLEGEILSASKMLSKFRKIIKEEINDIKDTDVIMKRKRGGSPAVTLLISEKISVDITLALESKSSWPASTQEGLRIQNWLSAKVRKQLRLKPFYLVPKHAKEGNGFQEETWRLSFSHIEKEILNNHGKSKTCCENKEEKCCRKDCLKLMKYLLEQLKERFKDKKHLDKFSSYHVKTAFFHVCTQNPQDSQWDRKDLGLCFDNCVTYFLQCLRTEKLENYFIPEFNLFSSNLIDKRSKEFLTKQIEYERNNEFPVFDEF
Of the large screens only hits and unclear results are named; the others gave an inactive call. Unless noted, no stated cut-off is given here; in the data, active means inhibition above about 40%; inactive means the rest.

COc1ccc(C2c3sc(=O)[nH]c3SC3C(=O)NC(=O)C32)cc1 (stereo unspecified)	none (no result: mcGAS inh)
CCN1C(=CC=Cc2sc3ccccc3[n+]2CC)Sc2ccccc21	none (no result: mcGAS inh)
CCN1c2ccccc2Sc2cc(C=O)ccc21	none (no result: mcGAS inh)
CN(C)CCCN1c2ccccc2Sc2ccc(C(F)(F)F)cc21	none
CSc1ccc(COc2coc(CN3CCCN(C(=O)c4ccccc4OC(F)(F)F)CC3)cc2=O)cc1	none
CCCN(C)C(=O)C(C1CCCC1)N1CCN(C(=O)C2CCC2)CC1 (stereo unspecified)	none
COC(=O)C1=C(C(=O)OC)SC(=CC(=S)c2ccc(OC)cc2)S1	none (no result: mcGAS inh)
COC(=O)c1sc2[nH]c(=S)n(CCN3CCCC3)c(=O)c2c1C	none (no result: mcGAS inh)
CCOC(=O)CSc1nc(N)c(C(=O)Nc2nccs2)s1	none
Cc1ccc(NC(C)c2c(F)cccc2F)cc1C(N)=O (stereo unspecified)	none (no result: mcGAS inh)
CCOC(=O)c1cn[nH]c1S(=O)(=O)N1CCN(Cc2ccc3c(c2)OCO3)CC1	none
Cc1ccccc1NC1CCN(C(=O)c2c(C)oc(C)c2C)CC1	none (no result: mcGAS inh)
O=[N+]([O-])c1cc(C(F)(F)F)ccc1NN=Cc1ccc2ncccc2c1	none (no result: mcGAS inh)
CCOC(=O)/C(C#N)=C1/Sc2ccccc2N1C	none (no result: mcGAS inh)
COc1ccc(CCc2nnc(CCC(=O)NCc3cc(F)ccc3C)o2)cc1	none (no result: mcGAS inh)
CSC(C)C(=O)Nc1ccc(I)cc1 (stereo unspecified)	none
Cc1ccc(C(=O)N2CCN(c3nc(Cc4ccccc4)ns3)CC2)cc1[N+](=O)[O-]	none (no result: NPYLR7 agonist)
Cc1ccc(C2=NN(C(=O)CN3CCCC3)C(c3ccccc3F)C2)cc1 (stereo unspecified)	none
CCN1/C(=C/C2=CC(=O)CC(C)(C)C2)Sc2ccccc21	NPYLR7 agonist 60 (no result: mcGAS inh)
COC(=O)C1CCN(S(=O)(=O)c2c(F)cc(F)cc2Br)CC1	NPYLR7 agonist 88 (no result: mcGAS inh)
COc1ccc(C(=O)N(Cc2ccccc2)C2CCC(NC(=O)C3CCN(C(=O)c4ccccc4Cl)CC3)CC2)cc1 (stereo unspecified)	NPYLR7 agonist 45.2
CCc1nn(C(C)C(=O)NC)c(=O)c2cc3occc3n12 (stereo unspecified)	none
O=C(NN=Cc1ccccc1C(F)(F)F)c1ccco1	none
N#Cc1c(N)oc(-c2cccs2)c1-c1cccs1	hcGAS lum 54.6 (no result: mcGAS inh)
CC(C)NC(=O)NC1CCN(c2ccccc2C(=O)N2CCN(c3ccccn3)CC2)CC1	none
O=C(NC1CC1)C(C1CCCC1)N1CCN(C(=O)c2cccs2)CC1 (stereo unspecified)	none
O=C(Nc1cccc([N+](=O)[O-])c1)c1cc(Cl)ccn1	none
CCN1C(=O)/C(=C/c2ccc(N(C)C)cc2)SC1=S	none
CCSc1ncc(-c2c(-c3ccccc3)ncn2Cc2ccon2)cn1	none (no result: mcGAS inh)
COc1ccc(OC)c(CCNc2nc3cnc(-c4ccc(Cl)cc4)cc3n2C)c1	NPYLR7 agonist 83
CCOC(=O)c1ccccc1N1C(=O)/C(=C\c2ccncc2)N(C)C1=S	none
Oc1ccccc1C1=NNC2(CC3CC2C2CCCC32)S1 (stereo unspecified)	hcGAS lum 78 (no result: mcGAS inh)
Cc1cc(O)c(CN2CCOCC2)c2c1C(=O)/C(=C/c1cc3ccccc3o1)O2	none
CC(C)(C)c1cnc(CSc2cnc(NC(=O)C3CCNCC3)s2)o1	NPYLR7 agonist 60
CC(C)c1cc(NCc2cccnc2N2CCN(c3ccccn3)CC2)ncn1	none (no result: mcGAS inh)
O=C(CCl)Nc1nc(-c2ccccc2Cl)cs1	mcGAS inh 60
N[C@@H](Cc1cc(-c2ccc(Cl)cc2Cl)cc(CP(=O)(O)O)c1O)C(=O)O	hcGAS lum 53 (no result: mcGAS inh)
CCOC(=O)CN1CCN(c2cccc(Br)c2)C(=O)C1C (stereo unspecified)	none (no result: mcGAS inh)
COc1cc(-c2cc(=O)c3c(O)c(OC)c(OC)c(OC)c3o2)cc(OC)c1OC	none (no result: mcGAS inh)
CCOC(=O)C1(C)CCCCN1C(=O)c1c(F)ccc(C)c1F (stereo unspecified)	none (no result: mcGAS inh)
COC(=O)C1CCN(S(=O)(=O)c2cc(Br)ccc2Br)CC1	none (no result: mcGAS inh)
O=C1NC(=S)SC1=Cc1cc(Cl)c2c(c1)OCO2	none
CCn1nc(CC(C)C)cc1C(=O)NCc1nnc2n1CCC2	none (no result: mcGAS inh)
O=C(NN=Cc1ccccc1C(F)(F)F)c1cnccn1	mcGAS inh 55
O=C1OC(c2ccc(Cl)c([N+](=O)[O-])c2)=N/C1=C\c1cc2cc3c4c(c2oc1=O)CCCN4CCC3	NPYLR7 agonist 123
COC(=O)C(C)Sc1nc2sc3c(c2c(=O)n1C)CCC3 (stereo unspecified)	NPYLR7 agonist 51.1 (no result: mcGAS inh)
CC(C)OCc1ccc(C(=O)Nc2cccc(-c3nn[nH]n3)c2)cc1	none
O=C(CCl)N1CCN(c2cccc(Cl)c2)CC1	mcGAS inh 69.9
COc1ccccc1-c1cc(C(=O)NCCN2CCCCC2)nc2cc(-c3ccc(Cl)cc3)nn12	none
CC(C(=O)O)n1c(O)c(C=C2C=Nc3ccccc32)sc1=S (stereo unspecified)	NPYLR7 agonist 75
CNc1nc2cnc(-c3ccc(OC)c(OC)c3)cc2n1Cc1ccccc1	none
CCOc1cc(C(=O)OCn2nnc3ccccc3c2=O)cc(Br)c1OC	none
Cc1cc(S(N)(=O)=O)cc(NC(=O)CN(C)CC(=O)N2CCCC2)c1C	none (no result: mcGAS inh)
N#Cc1c(N)oc(-c2ccccc2)c1-c1ccccc1	hcGAS lum 49.5
Cc1cc(C=C2Sc3ccccc3N2C)cc(C)[n+]1N1CCN(C)CC1	none (no result: mcGAS inh)
COc1cccc(-n2c(O)c(C=Nc3cc(OC)ccc3OC)c3ccccc3c2=O)c1	NPYLR7 agonist 52
CCOc1ncccc1CN1CCCC(C(=O)Nc2ccc(C(C)C)cc2)C1 (stereo unspecified)	none (no result: mcGAS inh)
N#Cc1cccc(C(=O)N2CCN(C(c3ccccc3)c3ccc(Br)cc3)CC2)c1 (stereo unspecified)	NPYLR7 agonist 42
Cc1cc(NC(=O)CCl)ccc1N1CCCC1	none
Clc1cc2c(c(CSc3nnc(-c4ccccc4)o3)c1)OCOC2	none
CCCNC(=O)c1nnc2n1CCN(C(=O)C(CC)c1ccccc1)C2 (stereo unspecified)	none (no result: mcGAS inh)
Cc1[nH]c(/C=C2\C(=O)Nc3ccccc32)c(C)c1CCC(=O)O	NPYLR7 agonist 74 (no result: mcGAS inh)
O=C(O)CCn1c(O)c(C=C2C=Nc3ccccc32)sc1=S	NPYLR7 agonist 46
CC(C)c1cc(CN2CCCC(CNC(=O)c3ccc[nH]3)C2)on1 (stereo unspecified)	none
O=C(N=Nc1c(O)[nH]c2ccc(Br)cc12)c1ccccc1O	none
CCCCn1nc(CC2CCN(C)CC2)nc1C1NCCc2[nH]cnc21 (stereo unspecified)	none (no result: NPYLR7 agonist)
Cn1ccnc1SCC(=O)c1cc(I)c(O)c(I)c1	mcGAS inh 76
Cc1cc(O)c(CN2CCN(C)CC2)c2c1C(=O)/C(=C/c1ccncc1)O2	none
Cc1ccc(C2=NC(=Cc3ccc(N4CCOCC4)s3)C(=O)O2)cc1[N+](=O)[O-]	none (no result: mcGAS inh)
CCn1ccnc1CN(C)c1cc(C2CCCNC2)nc(C)n1 (stereo unspecified)	none (no result: mcGAS inh)
CCN(CC)c1ccc(/C=C2\SC(=S)N(CCS(=O)(=O)O)C2=O)cc1	NPYLR7 agonist 137
O=C1NC(=S)SC1=Cc1cc(O)c(O)c(Cl)c1	NPYLR7 agonist 99.1 (no result: mcGAS inh)
